D2 ag-1 = activates the human D2 dopamine receptor. HEK293 T-REx D2 cells, calcium flux agonist mode. 0.53% of 340,000 active. P14416. activation, % at 2 µM. AID 485358;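 active = activation over 3 SD above normal in the single-dose calcium agonist read, cut at about 30% in these data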; note: 0% is about no effect
Target sequence (P14416 whole entry, looked up): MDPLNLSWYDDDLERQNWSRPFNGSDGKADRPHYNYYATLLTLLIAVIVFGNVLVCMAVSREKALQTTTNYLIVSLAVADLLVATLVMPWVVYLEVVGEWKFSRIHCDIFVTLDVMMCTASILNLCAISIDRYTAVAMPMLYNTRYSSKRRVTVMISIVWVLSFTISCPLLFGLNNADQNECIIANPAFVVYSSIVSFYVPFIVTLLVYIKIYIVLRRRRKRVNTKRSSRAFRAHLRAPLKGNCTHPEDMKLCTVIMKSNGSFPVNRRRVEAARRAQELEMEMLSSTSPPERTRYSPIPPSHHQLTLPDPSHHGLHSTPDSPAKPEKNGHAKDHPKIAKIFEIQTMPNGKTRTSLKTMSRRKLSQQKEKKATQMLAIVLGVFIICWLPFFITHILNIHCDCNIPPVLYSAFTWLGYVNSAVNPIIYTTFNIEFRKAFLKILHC
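In this primary screen, compounds producing a positive calcium signal within 180 s of addition to tetracycline-induced, force-coupled HEK293 Trex D2 cells are flagged; cells are dye-loaded with a no-wash calcium kit beforehand.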
D2 PAM-1 = human D2 receptor positive allosteric modulation; 0.23% of 360,000 active; DiscoveRx D2 beta-arrestin cells, luminescence, 90 min; 100% = 57 uM dopamine signal; potentiation, % (concentration not given with the values); AID 624464; P14416; in the data active = potentiation above about 50%; inconclusive = mostly about 30% to 49%
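D2 cells co-treated with compound plus 50 nM dopamine (EC20) for 90 min at 37 deg C to detect potentiation. Beta-arrestin recruitment was read as enzyme-fragment luminescence after 1 h at ambient temperature. Full response was set by 57 uM dopamine.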
D2 ag-2 = agonists of human D2 dopamine receptor (beta-arrestin). P14416. 0.084% of 360,000 active. AID 624465. DiscoveRx PathHunter D2 beta-arrestin, luminescence, 90 min; 100% = 57 uM dopamine signal. activation, % (concentration not given with the values); in the data active = activation above about 40%; inconclusive = between about 15% and that limit
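Agonist mode: compounds alone added to overnight-plated D2 PathHunter cells for 90 min at 37 C, with 57 uM final dopamine (EC100) defining full response. Beta-arrestin recruitment detected by chemiluminescent reagent, read after 1 h at ambient temperature.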
D2 PAM-2 = D2 dopamine receptor (human) potentiation. HEK293 T-REx D2, calcium flux, EC20 dopamine potentiation. AID 485347. 0.34% of 340,000 active. potentiation, % at 10 µM. P14416;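 active = potentiation over 3 SD above the plate norm, cut at about 30% in these data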; note: 0% is about no effect
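Tetracycline-induced HEK293 T-REx cells force-coupled to calcium signalling expressed D2; compounds were pin-added after a 10 s baseline, read kinetically 180 s, then an EC20 dopamine challenge followed with a further 180 s calcium read.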
D2 antag = antagonists of human D2 dopamine receptor; P14416; HEK293 TREx D2 cells, calcium flux, dopamine EC80; inhibition, % at 10 µM; 2% of 340,000 active; in the data active = inhibition above about 30%; inactive = below that, where a call was filed; note: 0% is about no effect
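HEK293 T-REx D2 cells, tet-induced, calcium dye no-wash. Cpd pintool add, 180 s kinetic, then EC80 DA, 180 s kinetic. Ca flux read.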
* marks the source's active call; other numbers are inactive results; u = inconclusive; x = no result shown; ! = not active in a repeat. The list is not random: actives were taken first. Their share in the collection is about 2.4%.

SMILES	D2 ag-1	D2 PAM-1	D2 ag-2	D2 PAM-2	D2 antag
CCc1nnc(NC(=O)COc2ccc3c(c2)OCO3)s1	0	-1	3	30*	12
Cc1ccc2oc(-c3cc(NC(=O)c4ncn[nH]4)ccc3O)nc2c1	1	3	-1	31*	13
NC(=O)NNC1=Nc2cccc3cccc1c23	4	-8	0	5	-18
O=C1CCCc2cc(S(=O)(=O)N3CCCC(C(=O)NCc4ccccc4Cl)C3)ccc2N1 (configuration not stated)	0	x	x	-3	x
C/C(=N/NC(=O)c1ccncc1)c1c[nH]c2ccccc12	-2	-16	0	10	48*
O=C(Nc1cccc(C(F)(F)F)c1)N1CC2CCCN2c2ccccc21 (configuration not stated)	0	x	x	14	x
CCOC(=O)N1CCN(c2c(NCCc3ccc(OC)c(OC)c3)c(=O)c2=O)CC1	0	-3	-1	2	36*
CCOc1ccccc1-n1nnc(-c2nc(-c3ccccc3)no2)c1N	0	x	x	1	x
COc1cc(NC(=O)C2=C(C)Nc3nnnn3C2c2ccc(SC)cc2)c(OC)cc1Cl (configuration not stated)	0	x	x	x	x
CCC(Sc1nc2cc(OC)c(OC)cc2c(=O)n1Cc1ccc(OC)cc1)C(=O)NCCOC (configuration not stated)	0	-2	-2	31*!	-1
CCOc1ccc(C(c2c(O)cc(C)n(Cc3ccco3)c2=O)N2CCCCC2)cc1 (configuration not stated)	0	x	x	11	x
CSc1nc(N2CCN(Cc3ccc4c(c3)OCO4)CC2)c2ccccc2n1	0	-10	1	-21	38*
O=C(c1ccc2nc(N3CCOCC3)sc2c1)N1CCC(Cc2ccccc2)CC1	0	-2	-1	-4	32*
Cc1ccc(/C=C/c2onc(C)c2S(=O)(=O)N2CCC(C(=O)NCC(C)c3ccccc3)CC2)cc1 (configuration not stated)	2	x	x	-1	x
Cc1cc(C)cc(C(=O)N2CC(=O)Nc3ccccc32)c1	-1	-10	0	11	-15
Cc1cc(C)cc(C(=O)NCCc2sc(-c3ccc(F)cc3)nc2C)c1	1	x	x	x	x
Cc1ccc(S(=O)(=O)NCC2CCC(C(=O)NCc3ccc(F)cc3)CC2)cc1 (configuration not stated)	-1	x	x	-4	x
CCc1ccc(C2CC(=O)Oc3c2c(=O)n(C)c2ccccc32)cc1 (configuration not stated)	x	x	x	8	x
Cc1ccc(NC(=S)N2CCCC(c3nc4ccccc4[nH]3)C2)cc1 (configuration not stated)	x	-11	2	x	x
O=C(c1cccc(Br)c1)N1CCN(C(=O)N2CCOCC2)CC1	1	-22	-2	-5	19
CCCCCCc1cc2cc(/C(N)=N/NC(=O)c3ccncc3)c(=O)oc2cc1O	34*	-7	3	14	-2
Cc1cc(NC(=O)CSc2nc(-c3ccco3)cc(C(F)(F)F)n2)n(-c2ccccc2)n1	1	-2	-1	14	7
CC(=O)Nc1sc(N/N=C\c2ccccc2F)nc1-c1cccs1	0	64*	u	-1	-1
COc1ccc(Nc2nc(N)nc(N)c2S(=O)(=O)c2ccccc2)cc1	0	x	x	-3	x
CCOc1ccc(-c2c(C(=O)N/N=C/c3ccc(C)cc3)nnn2-c2nonc2N)cc1	39*	-1	5	6	-2
SMILES	D2 ag-1	D2 PAM-1	D2 ag-2	D2 PAM-2	D2 antag
CN=C1CC(C)(C)CC(=O)/C1=C(/O)CCCN1C(=O)c2ccccc2C1=O	0	-2	-3	-10	8
CCn1c(CN2CCCCC2)nc2cc(S(=O)(=O)N3CCCCC3)ccc21	-1	-15	-4	-29	55*
C=CCc1cccc(C=Nc2cc(Br)ccc2O)c1O	1	72*	u	-2	3
Cc1cc(CN2CCN(c3cccc(C)c3C)CC2)cs1	-1	x	x	-26	x
COCCn1c(=S)[nH]c2cc(C(=O)N3CCN(c4cccc(Cl)c4)CC3)ccc2c1=O	x	-28	7	x	x
CSCCC(NS(=O)(=O)c1ccccc1F)C(=O)N1CCCCCC1 (configuration not stated)	0	-6	4	20	44*
O=C(O)CN1C(=O)COc2cc(S(=O)(=O)N3CCCC3)ccc21	1	-1	-1	-8	31*

Bioassay records as filed in PubChem.
